# Test results reported in PubChem BioAssay.
# Unmarked numbers belong to inactive results. Active and inactive are the calls of the source. Cut-off read from the data, not from the text of the source: active = fold change permeability below about 0.7 or above about 1.3; inactive = in between.
# Assay: modulators of brain endothelial barrier permeability, primary screen, cell-based, FITC-avidin fluorescence, HTS (AID 1963498); note: test concentration not given here
# Details: actives lie on both sides
row,SMILES,fold change permeability
1,CCCNC(C)C(=O)Nc1ccccc1C (centres undefined),1
2,NCCCCN=C(N)N,1.3 (active)
3,Cc1c(C(C)C)c(=O)n(-c2ccc(S(=O)(=O)NCCOc3ccccc3)cc2)n1C,1.3 (active)
4,CCCCS(=O)(=O)N[C@@H](Cc1ccc(OCCCCC2CCNCC2)cc1)C(=O)O,1.5 (active)
5,O=C(NCCN1CCOCC1)c1ccc(Cl)cc1,0.8
6,NC(=O)N1c2ccccc2C=Cc2ccccc21,1.1
7,CN[C@H](CC(C)C)C(=O)N[C@H]1C(=O)N[C@@H](CC(N)=O)C(=O)N[C@H]2C(=O)N[C@H]3C(=O)N[C@H](C(=O)N[C@H](C(=O)O)c4cc(O)cc(O)c4-c4cc3ccc4O)[C@H](O)c3ccc(c(Cl)c3)Oc3cc2cc(c3O[C@@H]2O[C@H](CO)[C@@H](O)[C@H](O)[C@H]2O[C@H]2C[C@](C)(N)[C@H](O)[C@H](C)O2)Oc2ccc(cc2Cl)[C@H]1O,1.6 (active)
8,CC[N+](CC)(CC)CC(=O)Nc1c(C)cccc1C,1.5 (active)
9,CN(C)CCc1c[nH]c2ccc(Cn3cncn3)cc12,1
10,CCN(CC)CCOC(=O)C1(C2CCCCC2)CCCCC1,1.6 (active)
11,NC(=O)c1ccccc1,1.2
12,NCCCC(N)(C(=O)O)C(F)F (centres undefined),0.8
13,CC(C)Cc1ccc([C@H](C)C(=O)O)cc1,2.3 (active)
14,N[C@@H](CCCC(=O)O)C(=O)O,1.1
15,O=C(Nc1cccc(C(=O)Nc2ccc(S(=O)(=O)O)c3cc(S(=O)(=O)O)cc(S(=O)(=O)O)c23)c1)Nc1cccc(C(=O)Nc2ccc(S(=O)(=O)O)c3cc(S(=O)(=O)O)cc(S(=O)(=O)O)c23)c1,0.9
16,O=C1Cc2c([nH]c3ccc(Br)cc23)-c2ccccc2N1,0.7 (active)
17,CC1CNc2c(cccc2S(=O)(=O)N[C@@H](CCCN=C(N)N)C(=O)N2CC[C@@H](C)C[C@@H]2C(=O)O)C1 (some centres undefined),0.9
18,C[C@H](O)C(=O)C1=Nc2c(nc(N)[nH]c2=O)NC1,0.7 (active)
19,OCCN1CCN(CCCN2c3ccccc3Sc3ccc(C(F)(F)F)cc32)CC1,1.4 (active)
20,O=[N+]([O-])c1ccc(-c2nc(-c3ccc(F)cc3)c(-c3ccncc3)[nH]2)cc1,1.4 (active)

row,SMILES,fold change permeability
1,O=c1c(O)c(-c2cc(O)c(O)c(O)c2)oc2cc(O)cc(O)c12,0.7 (active)
2,CCN1CCCC1CNC(=O)c1cc(S(=O)(=O)CC)c(N)cc1OC (centres undefined),0.7 (active)
3,O=C(OC12CC3CC(CC(C3)C1)C2)c1ccc(NCc2cc(O)ccc2O)cc1,1
4,CN1Cc2sccc2C(c2ccc(O)c(O)c2)C1 (centres undefined),1
5,Oc1ccccc1O,0.9
6,[Li+],1
7,CCCc1c(-c2ccc(O)cc2)nn(-c2ccc(O)cc2)c1-c1ccc(O)cc1,1.4 (active)
8,Cc1nc2sccn2c(=O)c1CCN1CCC(=C(c2ccc(F)cc2)c2ccc(F)cc2)CC1,1.9 (active)
9,COc1ccc2c(c1)c(CC(=O)O)c(C)n2C(=O)c1ccc(Cl)cc1,1.7 (active)
10,Nc1cc(Cl)c(NC2=NCCN2)c(Cl)c1,1
11,CSc1ccccc1N1CCN(CCCCCC(=O)NC2CCCc3ccccc32)CC1 (centres undefined),1.3 (active)
12,Cn1c(=O)c2[nH]c(-c3ccc(S(=O)(=O)O)cc3)nc2n(C)c1=O,1
13,CCCCc1ncc(/C=C(\Cc2cccs2)C(=O)O)n1Cc1ccc(C(=O)O)cc1,0.9
14,COc1ccc(/C=C/C(=O)Nc2ccc(C(F)(F)F)cc2)cc1OC,1.6 (active)
15,C[C@H](CS)C(=O)N1CCC[C@H]1C(=O)O,1
16,N[C@@H](Cc1cc(CP(=O)(O)O)cc(-c2ccccc2Cl)c1)C(=O)O,0.9
17,CCCC(CCC)C(=O)OC1CC2CCC(C1)[N+]2(C)C (centres undefined),0.9
18,O=C(O)c1cc2cc(Cc3cccnc3)ccc2o1,0.8
19,CN1C(=O)c2sccc2N(C)c2nc(Nc3ccc(S(N)(=O)=O)cc3)ncc21,1.8 (active)
